An excerpt weighted towards active compounds, which were near 20% of everything screened.
HCMV antiviral: inhibitors of human cytomegalovirus | AID 1259415 | 4.5% of 410,000 active | HFF cells, HCMV-luciferase reporter, 72 h; active compounds read low | activity change, negative = inhibition, % at 57.5 µM; in the data active = activity change below about -60%; inconclusive = no clear call, values can overlap the other calls; inactive = above about -39%; note: % is set by controls: 0 for no effect and ±100 for the full control effect
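Inhibition of viral replication was scored as loss of reporter luminescence in HFFs infected with HCMV-luciferase (MOI 1 PFU/cell) for 72 h; compounds tested at 2 doses, normalized to buffer and Salinomycin controls.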
Pf growth 48h: inhibits P. falciparum growth in the first generation, 48 h | P. falciparum luciferase growth in erythrocytes, 48 h | Potency, µM (titrated, usually from 28.7 µM), for the others: top-dose activity change, negative = inhibition, hits mostly inhibitors | 5.9% of 310,000 active; note: potency is the fitted concentration of half-maximal effect; % is set by controls: 0 for no effect and ±100 for the full control effect
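Luciferase-expressing P. falciparum in infected erythrocytes (2% hematocrit, 0.1% parasitemia final) in RPMI 1640/0.5% Albumax were exposed to compound for 48 hours at 37 C, 5% CO2; growth read as luminescence.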
Pf growth 96h: inhibits malaria parasite growth, 96 h; P. falciparum luciferase reporter growth, 96 h; Potency, µM (series often up to 28.7 µM), for the others: at the top dose activity change, negative = inhibition, most hits filed as inhibitors; 6.9% of 320,000 active; note: potency is the fitted concentration of half-maximal effect; % is set by controls: 0 for no effect and ±100 for the full control effect
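Erythrocytes infected with luciferase-expressing P. falciparum were dispensed at 2% hematocrit and 0.05% parasitemia (final), then incubated with compounds 96 hours at 37 C in 5% CO2. Luminescence after detection reagent addition reported growth.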
Shiga toxin inh: inhibitors of Shiga toxin in Vero cells; Vero cells, Shiga toxin protein synthesis inhibition reporter; inhibition, % at 38.7 µM; 9.2% of 290,000 active; AID 2315; in the data active = inhibition mostly above about 28%, no sharp cut-off; inactive = mostly below about 43%; note: 0% is about no effect
CHX counter: affects cycloheximide protein synthesis inhibition readout, counter-screen; cell reporter, cycloheximide protein synthesis inhibition counterscreen; max response, %; 12% of 300,000 active; AID 2314; in the data active = max response mostly above about 13%, no sharp cut-off; inactive = mostly below about 14%; note: read at 38.3 µM for the half of the compounds with a filed dose; 0% is about no effect
Active calls of the source: *; ? = inconclusive; / = not tested or not shown; [ ] = another dose, or the depositor's remark. Unless noted, calls come from the whole dose curve; as a rule, active = well fitted inhibition curve with a large enough effect; inconclusive = small, poorly fitted or top-dose-only effect, or another doubt; inactive = no such curve, though single readings can be large or run the other way.

SMILES	HCMV antiviral	Pf growth 48h	Pf growth 96h	Shiga toxin inh	CHX counter
CCNC(=S)N=Nc1c(O)[nH]c2ccc(C(C)C)cc12	-65.8*	?	?	0.0	-3.9
O=C(Nc1cccnc1Cl)c1cc2c(s1)-c1ccccc1OC2	-32.7	44.4%	?	27.1*	25.6
Cc1nc(Cl)sc1C(=O)Nc1ccc(F)cc1	60.7	/	/	/	/
COc1ccc(CCN2CC(C(=O)N(C)CC(=O)Nc3ccc(F)c(F)c3F)CC2=O)cc1OC (centres undefined)	7.2	/	/	/	/
CCCCCn1c(N2CCN(c3cccc(Cl)c3)CC2)nc2c1c(=O)[nH]c(=O)n2C	-3.3	/	5.86µM*	-0.7	-2.2
O=c1sc(N2CCN(c3ccccc3F)CC2)nc2ccsc12	79.3	62.8%	?	56.5*	36.8*
C/C(=N\NC(=O)c1ccc2c(c1)OCO2)c1ccc(O)cc1	0.0	52.2%	0.0%	41.4*	33.2*
N#CC1=C(N)SC(N)=C(C#N)C1CCC1CCCCC1	/	-10.7%	3.5%[5.75 µM]	-3.8	0.7
Cc1ccc(NC(=O)C(=O)NCc2ccco2)cc1	60.8	/	/	/	/
CCCCCCCOC(=O)C1=C(C)Nc2ncnn2C1c1cccs1 (centres undefined)	-16.5	10.4µM*	38.6%	-17.4	-2.1
CC1CCCCN1C(=O)c1cc(-c2ccc(Br)cc2)on1 (centres undefined)	67.7	/	/	/	/
COc1ccc(NC(=O)/C(C#N)=C\C=C\c2ccco2)cc1	?	14.6%	-11.4%	-4.1	4.4
COc1cccc(CN2CCN(S(=O)(=O)c3ccc(NC(C)=O)cc3)CC2)c1OC	15.6	?	7.6%	-5.8	-2.3
CCOc1ccccc1NC(=S)NC1CC2CCC1C2 (centres undefined)	/	?	5.22µM*	-1.2	6.1
c1ccc(C(CN2CCOCC2)c2ccccc2)cc1	40.4	0.0%	8.28µM*	-11.4	1.8
O=C(OCc1cccc([N+](=O)[O-])c1)c1cccnc1Cl	7.8	13.1%	17.4%	-4.2	2.0
Cc1c(C(=O)N/N=C/c2ccc(N3CCOCC3)cc2)nc2ccccn12	14.8	?	-2.2%	-3.1	-8.6
Cc1cc2c(cc1S(=O)(=O)NCc1ccc(F)cc1)OCC(=O)N2	-6.7	/	/	/	/
CCOC(=O)CN/C=C(\C#N)c1ccccc1	-37.9	-18.1%	12.0%	-57.1	8.2
O=C(CNc1cc(S(=O)(=O)N2CCOCC2)ccc1NCC1CCCO1)Nc1ccc(F)c(F)c1 (centres undefined)	28.3	?	?	27.2	-0.8
Cc1c(C(=O)OCC(=O)NC2CC2)oc2ccc(Br)cc12	19.4	-23.3%	11.8%	/	/
COc1ccc(OC)c(Cc2nnc(CCC(=O)NCc3ccc(C)s3)o2)c1	-6.1	26.5%	4.6%	-6.5	7.0
COc1cccc(N2CCN(C(=O)c3ccc(CS(=O)c4ccc(Cl)cc4)o3)CC2)c1 (centres undefined)	-34.6	?	13.1µM*	-3.2	-3.6
COc1cccc(C(=O)Nc2ccc(C(=O)c3ccncc3)cc2)c1	?	0.0%	40.6%	3.7	17.2*
O=S(=O)(CCc1nc2ccccc2[nH]1)c1ccc(Br)cc1	?	?	10.4µM*	-1.8	-2.4
SMILES	HCMV antiviral	Pf growth 48h	Pf growth 96h	Shiga toxin inh	CHX counter
Cc1ccc(NC(=O)c2cc3c(s2)CCCC3)cc1S(=O)(=O)Nc1ccccc1Cl	-81.7*	18.7%	-23.2%	8.1	1.0
OCCN(Cc1nc(-c2ccc3c(c2)OCO3)no1)Cc1cccs1	-18.3	47.0%	25.5%	36.0*	17.0
COc1cccc(C(=O)CN2CCN(S(=O)(=O)c3ccc(Cl)cc3)CC2)c1	26.4	/	/	/	/
CCCOc1nc2c(c(=O)n(C)c(=O)n2C)n1Cc1cccc2ccccc12	-90.9*	13.1µM*	/	-1.1	-5.0
Cc1ccc2sc3ccc(NC(=O)c4ccccc4Cl)cc3c(=O)c2c1	-88.7*	?	?	42.9*	35.1*
Cc1ccc(NC(=O)CSc2nc(=O)n(CCN3CCOCC3)c3c2CCC3)c(C)c1	5.4	/	/	/	/
CCN(Cc1ccccc1)c1nc2c(S(=O)(=O)c3ccccc3)nnn2c2ccc(Cl)cc12	?	/	/	-11.0	10.2
COc1cccc(C(=O)Nc2ccccc2-c2nnc(-c3cc(OC)ccc3Br)o2)c1	-10.5	/	/	/	/
O=C(NC(=S)Nc1ccc(N2CCOCC2)cc1)c1cccs1	79.2	45.2%	0.0%	73.4*	41.1*
CN1CCN(c2nc3c(c(=O)[nH]c(=O)n3C)n2CC(N)=O)CC1	-12.2	?	13.1µM*	0.6	-4.6
CC(C)(C)C1CCc2c(sc(NC(=O)c3ccco3)c2C(N)=O)C1 (centres undefined)	-35.3	77.0%	?	24.1	14.9*
CNC(=O)C(C#N)(Cc1cc(C(C)=O)ccc1OC)Cc1cc(C(C)=O)ccc1OC	5.3	-13.8%	-27.7%	-15.2	1.6
Cc1ccc(S(=O)(=O)NCCC(=O)NCCCSc2ccccc2)cc1	-75.0*	?	?	/	/
Cc1cccc(N2C(=O)N3[C@H](c4ccc(Cl)cc4)[C@@H]4C(=O)N(C5CCCCC5)C(=O)[C@@H]4[C@]3(Cc3ccc(Cl)cc3)C2=O)c1	/	?	?	-11.3	-2.5
O=C(CSc1nnnn1-c1cccc(F)c1)Nc1nc2ccccc2s1	-21.3	11.9%	-18.0%	9.7	-4.5
COc1cccc(S(=O)(=O)Nc2ccc(C(=O)Nc3ccncc3)cc2)c1	-5.4	-24.4%	8.28µM*	9.4	-4.0
Cc1ccc(SCCN2CCC(C(C)(C)C)CCC2=O)cc1 (centres undefined)	-6.3	94.2%	-12.9%	42.1*	25.4*
CCOc1cccc(C(=O)N/N=C/c2coc3ccccc3c2=O)c1	7.1	72.3%	?	-7.6	14.7
O=[N+]([O-])c1cc(S(=O)(=O)N2CCCCC2)ccc1NCCN1CCOCC1	-20.4	?	?	3.2	-4.5
CCCCCCSc1ccc([C@@H]2[C@H]3C(=O)N(C)C(=O)[C@H]3[C@]3(C(=O)OC)CCCCN23)cc1	-0.4	13.1µM*	11.7µM*	/	/
Cc1ccc(S(=O)(=O)NC2CC(C)(C)NC(C)(C)C2)c(C)c1C	-21.7	-9.2%	-28.2%	/	-3.1
Cc1ccc(NC(=O)c2ccc(S(=O)(=O)N3CCC(C)CC3)cc2)nc1	-64.0*	?	?	/	/
COc1cccc(NC(=O)CN(C)C(=O)c2ccc(-c3cccc(C(F)(F)F)c3)o2)c1	-6.9	0.329µM*	0.262µM*	/	/
O=C(COc1cccc(Cl)c1)Nc1cc(S(=O)(=O)N2CCOCC2)ccc1N1CCOCC1	-29.0	0.0%	?	1.1	-3.3
C=CCc1c(C)nc(SCc2ccccc2)[nH]c1=O	27.8	9.5%	-4.4%	18.2	16.4*
SMILES	HCMV antiviral	Pf growth 48h	Pf growth 96h	Shiga toxin inh	CHX counter
Cc1ccc2c(Cl)cc(Cl)c(OCC(=O)Nc3cccc(S(=O)(=O)N(C)C)c3)c2n1	28.3	8.3%	17.7%	-8.2	0.6
CC(C)CC(CC(C)C)=NNC(=O)c1ccc2c(c1)OCO2	77.7	?	-8.1%	73.7*	51.9*
Cc1ccc(CNC(=O)C2CCCCN2S(=O)(=O)c2ccccc2)cc1 (centres undefined)	-20.5	6.0%	-1.2%	-12.9	2.9
O=C(Nc1nc(-c2ccc(F)cc2)cs1)C1CCCO1 (centres undefined)	-8.7	88.5%	107.1%	103.7*	42.0*
COc1ccc(-c2noc(CN(C)C(=O)c3ccoc3C)n2)cc1OC	-20.2	-3.4%	17.0%	3.8	-3.2
COC(=O)[C@@H]1C(c2c(OC)cc(OC)cc2OC)=NO[C@H]1C(=O)OC	3.6	21.0%	23.8%	17.9	8.7
O=S(=O)(Nc1nccs1)c1cnc(Cl)c(Br)c1	-100.6*	-1.6%	6.5%	-3.6	3.0
